{"source": "PubChem BioAssay AID743279", "about": "(National Center for Advancing Translational Sciences (NCATS), 2014)", "note": "The campaign covered roughly 360,000 compounds. About 17,000 (4.7%) were called active. Inconclusive results (about 5%) are left out. Rule as the data show it: active = activity change below about -50%; inconclusive = mostly about -30% to -49%; inactive = weaker than that. For the sample, actives were picked, then their nearest neighbours and some compounds at random. % is scaled to controls: 0 for no effect and ±100 for the full control effect.", "data": [{"assay": "qHTS for Inhibitors of Inflammasome Signaling: IL-1-beta AlphaLISA Primary Screen", "settings": "THP-1 LPS/ATP IL-1B secretion, 16 h; at 57.5 µM, stronger effect = lower value", "in_short": "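Secreted IL-1B measured by AlphaLISA bead assay after 16 h compound exposure of THP-1 cells; compounds (final up to 57.5 uM) added 1 h before LPS (250 ng/mL) and ATP (1.25 mM) stimulation; lower signal means less secretion.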", "values": [{"smiles": "CCN(/N=C/c1ccccc1)c1cc(=O)n(C)c(=O)[nH]1", "activity change": "0% (inactive)"}, {"smiles": "CCOC(=O)C1C(=O)C=C(c2ccc(OC)cc2)CC1c1ccco1", "note": "(stereo unspecified)", "activity change": "-62.8% (active)"}, {"smiles": "Cc1ccc(S(=O)(=O)N2CCC(=O)N([C@H](COCc3ccccc3)C(C)C)CC2)cc1", "activity change": "29.8% (inactive)"}, {"smiles": "O=C1c2ccccc2C(c2nc3ccccc3[nH]2)N1c1ccccc1", "note": "(stereo unspecified)", "activity change": "81% (inactive)"}, {"smiles": "CCCc1nc2oc3c(=O)[nH]cnc3c2c2c1COC(C)(C)C2", "activity change": "17.7% (inactive)"}, {"smiles": "Cc1cccc(NC(=S)NCc2ccc3[nH]c4c(c3c2)CCCC4)c1", "activity change": "-10.4% (inactive)"}, {"smiles": "CCN(CC)CCCNC(=O)Cn1cnc2sc(C)c(S(=O)(=O)N3CCN(c4ncccn4)CC3)c2c1=O", "activity change": "18.1% (inactive)"}, {"smiles": "COc1ccc(CN(C)C(=O)Cc2ccsc2)c(OC)c1OC", "activity change": "40.4% (inactive)"}, {"smiles": "COc1ccc(C2OC(CCc3ccccc3)Cc3[nH]c(=S)[nH]c(=O)c32)cc1", "note": "(stereo unspecified)", "activity change": "-10.2% (inactive)"}, {"smiles": "Cc1ccc(NS(=O)(=O)c2ccc(C(C)(C)C)cc2)cn1", "activity change": "1.59% (inactive)"}, {"smiles": "C=CCNc1cnn(-c2ccc(C)cc2)c(=O)c1Cl", "activity change": "-16.2% (inactive)"}, {"smiles": "O=C(Cn1nnc(N2CCCCC2)n1)c1ccc(Cl)c(Cl)c1", "activity change": "-1.15% (inactive)"}, {"smiles": "Cc1ccc(C(=O)CSc2ccccc2C(=O)O)cc1", "activity change": "5.18% (inactive)"}, {"smiles": "O=C(Nc1ccc(C(=O)O)cc1)/C(=C\\c1ccccc1)NC(=O)c1ccc(Br)cc1", "activity change": "-0.689% (inactive)"}, {"smiles": "O=S(=O)(Cc1ccc(Cl)cc1Cl)c1ccc(Cl)cc1", "activity change": "-1.43% (inactive)"}, {"smiles": "CN(C)c1nnnn1-c1ccc(Cl)cc1", "activity change": "13.4% (inactive)"}, {"smiles": "CCN(CC)C(=O)C(C)N1c2cccc3cccc(c23)S1(=O)=O", "note": "(stereo unspecified)", "activity change": "13.2% (inactive)"}, {"smiles": "CCOC(=O)/C=C/C(=O)OCC(=O)NC(c1ccccc1)c1ccccc1", "activity change": "-96.9% (active)"}, {"smiles": "Cc1ccc(-c2cnc(C(O)c3cc(Cl)cc(Cl)c3)[nH]2)cc1", "note": "(stereo unspecified)", "activity change": "6.64% (inactive)"}, {"smiles": "Nc1ncnc2c1ncn2[C@@H]1O[C@H](C(=O)NS(=O)(=O)c2c(Cl)nc3sccn23)[C@@H](O)[C@H]1O", "activity change": "-13.5% (inactive)"}, {"smiles": "O=C(Nc1ccc(S(=O)(=O)NCC2CCCO2)cc1)c1ccc(F)cc1", "note": "(stereo unspecified)", "activity change": "11.6% (inactive)"}, {"smiles": "O=c1[nH]c(CCl)nc2cc(-c3ccc(Cl)cc3)sc12", "activity change": "-93.8% (active)"}, {"smiles": "CCCNC(=O)C1(C)CCN(Cc2ccc(Cl)c(Cl)c2)C1", "note": "(stereo unspecified)", "activity change": "17.3% (inactive)"}, {"smiles": "CSc1ccc(CN2CCC2(C)C(=O)Nc2ccc(C)c(O)c2)cc1", "note": "(stereo unspecified)", "activity change": "-13.3% (inactive)"}, {"smiles": "CN(C(=O)CCN1C(=O)/C(=C/c2ccccc2F)SC1=S)C1CCS(=O)(=O)C1", "note": "(stereo unspecified)", "activity change": "-99.1% (active)"}, {"smiles": "CCCCC(=O)N(C)c1c(CC)nc2c(OCc3ccc(Cl)cc3Cl)cccn12", "activity change": "-54% (active)"}, {"smiles": "Cc1cccn2c(=O)c(/C=C(\\C#N)S(=O)(=O)c3ccc(Cl)cc3)c(N3CCC(C(N)=O)CC3)nc12", "activity change": "0% (inactive)"}, {"smiles": "c1ccc(-c2c[nH]c(-c3ccccc3)c2)cc1", "activity change": "14% (inactive)"}, {"smiles": "CCC(C)(C)n1nnnc1CN1CCN(c2nc3ccc(C)cc3cc2C#N)CC1", "activity change": "-68.2% (active)"}, {"smiles": "CC1=C(C(=O)N(C)C)CC(CC(=O)NCCc2ccccn2)C(=O)N1CCC1=CCCCC1", "note": "(stereo unspecified)", "activity change": "-20.1% (inactive)"}, {"smiles": "Cc1cc(Nc2ccc(Br)cc2)nc2ccccc12", "activity change": "-5.96% (inactive)"}, {"smiles": "COc1ccc(CCNC(=O)CN(c2ccccc2)S(=O)(=O)c2ccccc2)cc1", "activity change": "15.3% (inactive)"}, {"smiles": "CC1(C(=O)NCc2ccccc2)CSCC(=O)N1CCCn1ccnc1", "note": "(stereo unspecified)", "activity change": "-3.98% (inactive)"}, {"smiles": "CC(=O)OCc1cc(=O)n(C)c(=O)n1C", "activity change": "18.2% (inactive)"}, {"smiles": "O=[N+]([O-])c1ccc(N/N=C/c2ccccc2)cc1", "activity change": "-59.6% (active)"}, {"smiles": "Cc1ccccc1NC(=O)Cc1nc(COC(=O)CNC(=O)c2ccc(Cl)cc2Cl)cs1", "activity change": "11% (inactive)"}, {"smiles": "CCOC(=O)c1c(Cc2ccc(Cl)cc2)c[nH]c1C", "activity change": "-74.6% (active)"}, {"smiles": "CC1CCN(c2ccc3c(c2)S(=O)(=O)c2cc(C(=O)O)ccc2C3=O)CC1", "activity change": "22% (inactive)"}, {"smiles": "COc1cc(C=O)c(Br)cc1OCC(=O)NCc1ccccc1", "activity change": "-25.7% (inactive)"}, {"smiles": "O=C(Nc1ccc(Br)cn1)c1ccc([N+](=O)[O-])cc1Cl", "activity change": "-6.95% (inactive)"}, {"smiles": "Cc1cccc(NC(=O)CSc2nc3[nH]ncc3c(=O)[nH]2)c1", "activity change": "9.71% (inactive)"}, {"smiles": "CCOC(=O)N1CCN(CCC(=O)Nc2ccccc2)CC1", "activity change": "-4.73% (inactive)"}, {"smiles": "CCOc1ccc(CCN2C(=O)C(=O)N([C@@H](Cc3ccc(O)cc3)CN3CCC[C@H]3CN3C(=O)C(=O)NC[C@@H]3CC(C)C)C[C@@H]2Cc2ccccc2)cc1", "activity change": "13.9% (inactive)"}, {"smiles": "CC1(C)O[C@@H]2CC3C4C[C@H](F)C5=CC(=O)C=CC5(C)C4C(O)CC3(C)[C@]2(C(=O)CO)O1", "note": "(stereo partly specified)", "activity change": "-54.9% (active)"}, {"smiles": "CC(=O)NC(c1ccccc1)c1nc(-c2ccccc2C)cs1", "note": "(stereo unspecified)", "activity change": "0.953% (inactive)"}, {"smiles": "CCN(CC)CCN(C)C(c1ccnc2ccccc12)c1nnnn1-c1ccc2c(c1)OCCO2", "note": "(stereo unspecified)", "activity change": "-3.67% (inactive)"}, {"smiles": "O=C(c1ccc(N2CCOCC2)c([N+](=O)[O-])c1)N1CCN(S(=O)(=O)c2cccs2)CC1", "activity change": "-0.922% (inactive)"}, {"smiles": "CCN(CC)CCNC(=O)c1ccc(NS(=O)(=O)c2ccc3c(c2)OCCO3)cc1", "activity change": "-6.92% (inactive)"}, {"smiles": "COc1ccc(NC(=O)CN2C(=O)NC(C)(c3ccccc3)C2=O)cn1", "note": "(stereo unspecified)", "activity change": "12.7% (inactive)"}, {"smiles": "CCOc1ccc(-n2c(N)c(C(=O)NCC3CCCO3)sc2=S)cc1", "note": "(stereo unspecified)", "activity change": "-28.6% (inactive)"}, {"smiles": "CC1CCN(C2=NC(=O)/C(=C/c3cn[nH]c3-c3ccccc3)S2)CC1", "activity change": "-59.2% (active)"}, {"smiles": "CC(=O)c1cccc(NC(=O)COc2ccc(S(=O)(=O)N3CCOCC3)cc2)c1", "activity change": "-9.57% (inactive)"}, {"smiles": "Cc1cc2nc(-c3ccc(F)cc3)c(Cc3ccsc3)n2c(C)c1Br", "activity change": "14% (inactive)"}, {"smiles": "COCCNc1ncnc2c1ncn2[C@H]1CN(Cc2ccc(OC)cc2)C[C@@H](CO)O1", "activity change": "-0.989% (inactive)"}, {"smiles": "CCCCCCSc1ccc([C@@H]2[C@@H]3C(=O)N(CC)C(=O)[C@@H]3[C@]3(C(=O)OC)CCCCN23)cc1OC", "activity change": "-74.8% (active)"}, {"smiles": "O=[N+]([O-])c1ccccc1Nc1ccc(O)cc1", "activity change": "-11.5% (inactive)"}, {"smiles": "Cc1sc2ncnc(N3CCC(C(=O)Nc4ccc(F)cc4Cl)CC3)c2c1C", "activity change": "-10.9% (inactive)"}, {"smiles": "CSc1ccccc1NC(=O)c1ccc2c(c1)CCN2S(C)(=O)=O", "activity change": "-9.72% (inactive)"}, {"smiles": "COc1ccc([C@H]2CC(=O)C[C@@H](CCn3cc(CC4CCCC4)nn3)O2)cc1", "activity change": "10.9% (inactive)"}, {"smiles": "Nc1ccc(C(=O)N2CCN(S(=O)(=O)c3ccc(Cl)cc3)CC2)cc1[N+](=O)[O-]", "activity change": "-21.1% (inactive)"}, {"smiles": "CC1(C(=O)NS(=O)(=O)c2cccc(OC(F)F)c2)CCN1C(=O)C1CC1", "note": "(stereo unspecified)", "activity change": "0% (inactive)"}, {"smiles": "CC(=O)Nc1ccc(S(=O)(=O)N2CCC(NC(=O)c3ccccc3)CC2)cc1", "activity change": "7.08% (inactive)"}, {"smiles": "CC(C)(C)C(=O)Nc1cccc(-c2ccc[nH]2)n1", "activity change": "-1.09% (inactive)"}, {"smiles": "Cc1ccc(CN2CCC(n3nccc3NC(=O)CCCc3ccccc3)CC2)o1", "activity change": "0% (inactive)"}, {"smiles": "COc1ccccc1-n1nnnc1S(=O)(=O)Cc1ccc(Cl)cc1", "activity change": "-119% (active)"}, {"smiles": "COc1ccc(C(=O)/C=C/c2cccnc2)c(OC)c1", "activity change": "-96.6% (active)"}, {"smiles": "CCOC(=O)CC(=O)CSc1nc(-c2ccccc2)cc(-c2ccc(Cl)cc2)c1C#N", "activity change": "6.24% (inactive)"}, {"smiles": "COc1ccc(/C=C2/C(=O)N(c3ccccc3)N=C2C)c(OC)c1", "activity change": "-9.74% (inactive)"}, {"smiles": "Cc1ccc(S(=O)(=O)N(C)c2nc3ccccc3n3c(C(C)C)nnc23)cc1", "activity change": "9.42% (inactive)"}, {"smiles": "S=C(c1ccc(-c2ccccc2)o1)N1CCCCC1", "activity change": "-56.6% (active)"}, {"smiles": "CCOc1cc(-c2cc(-c3ccc(OC)cc3)nc(N)c2C#N)ccc1O", "activity change": "-3.59% (inactive)"}, {"smiles": "Cc1nn(-c2ccccc2)c(-n2cccc2)c1C(=O)O", "activity change": "20.3% (inactive)"}, {"smiles": "Oc1ccc(-c2nnc(Nc3ccccc3)c3ccccc23)cc1", "activity change": "13.6% (inactive)"}, {"smiles": "S=C(c1ccccc1)N1CCCC1", "activity change": "9.49% (inactive)"}, {"smiles": "C/C(=C\\C(=O)c1cccnc1)Nc1ccc(C)c(C)c1", "activity change": "-17.1% (inactive)"}, {"smiles": "CC(=O)c1ccc(S(=O)(=O)N(C)CCCC(=O)N(C)Cc2ccccc2F)cc1", "activity change": "-0.0792% (inactive)"}, {"smiles": "CC/C(=C\\c1ccc(Cl)cc1)c1ccncc1", "activity change": "3.7% (inactive)"}, {"smiles": "COCCSc1nnc(NC(=O)CCS(=O)(=O)Cc2ccccc2)s1", "activity change": "1.75% (inactive)"}, {"smiles": "COc1ccc(Nc2ccc3ccccc3c2)cc1", "activity change": "-4.37% (inactive)"}, {"smiles": "CN(C)CCOc1ccc(Cl)cc1C(C)(C)C", "activity change": "-13.6% (inactive)"}, {"smiles": "O=P(O)(CP(=O)(c1ccccc1)c1ccccc1)c1ccccc1O", "activity change": "-5.18% (inactive)"}, {"smiles": "COc1ccc(C(=O)NCC(=O)N/N=C/c2ccc([N+](=O)[O-])o2)cc1OC", "activity change": "-85.8% (active)"}, {"smiles": "COCCN(C(=O)C(C)C)c1nnc(-c2ccc(C(C)(C)C)cc2)s1", "activity change": "-83.8% (active)"}, {"smiles": "COc1ccc(CCNCc2c(-c3ccccc3)n(C)c3ccccc23)cc1", "activity change": "-97.2% (active)"}, {"smiles": "CC(C)(C)c1ccc(/C=C/C(=O)Nc2ncccn2)cc1", "activity change": "0% (inactive)"}, {"smiles": "O=C(CCNS(=O)(=O)c1ccc(Br)cc1)NCC1CCCO1", "note": "(stereo unspecified)", "activity change": "-2.41% (inactive)"}, {"smiles": "O=C1/C(=C\\c2ccc(O)cc2)CCC1CNc1ccc(Cl)cc1", "note": "(stereo unspecified)", "activity change": "-106% (active)"}, {"smiles": "COc1ccc(C(CNC(=O)COc2ccc([N+](=O)[O-])cc2)N2CCCCC2)cc1", "note": "(stereo unspecified)", "activity change": "-22.1% (inactive)"}, {"smiles": "Cc1c(NC(=O)C(C)OC(=O)c2ccccc2O)c(=O)n(-c2ccccc2)n1C", "note": "(stereo unspecified)", "activity change": "2.66% (inactive)"}, {"smiles": "O=C1c2ccncc2C(=O)N1C1CCCCC1", "activity change": "-1.14% (inactive)"}, {"smiles": "COC(=O)[C@]12CCCCC=C1N(Cc1ccccc1)C(=O)[C@H](CC(=O)NCc1ccc(C)o1)C2", "activity change": "42.5% (inactive)"}]}]}
